PubChem BioAssay (NCATS)
Inconclusive results are not listed. Unmarked numbers belong to inactive results. The source made the active and inactive calls. Calls follow the shape of the dose curve; as a rule, active = well fitted inhibition curve with a large enough effect; inconclusive = small, poorly fitted or top-dose-only effect; inactive = no such curve, though single readings can be large or run the other way.

target: Aldehyde dehydrogenase 1A1 (Homo sapiens) (UniProt P00352); experiment: qHTS for Inhibitors of the Aldehyde Dehydrogenase Family (ALDH1A1) Confirmatory screens (AID 2061316); conditions: ALDH inhibition qHTS; series mostly up to 47.3 µM; activity change, negative = inhibition: at the top concentration; also: nearly all actives have a fitted effect of over 65% in size
% is scaled to controls: 0 for no effect and ±100 for the full control effect; potency is read from the fitted curve at half-maximal effect.

`CNc1oc(-c2cccc(-c3ccccc3)c2)nc1C#N` was tested. Which “activity change, negative = inhibition” value did it give?
Its value is -36.3%.

`Nc1nnc(-c2cccc3ccccc23)o1` was tested. Which “outcome” value did it give?
Its value is “inactive”.

Which “activity change, negative = inhibition” value does the source give for `O=C1c2ccccc2C(=O)N1c1ncccc1O` here?
The value was -1.73%.

Which “activity change, negative = inhibition” value does the source give for `O=C(O)c1cccc(-n2cccc2)c1` here?
The value was -15.2%.

`COc1cccc(CNc2ccc([S+](=O)([O-])Nc3cc4ccccc4s3)cc2)c1O` was tested. Which “outcome” value did it give?
The value was “inactive”.

Which “outcome” value does the source give for `Cc1cccc(C[C@H](C(=O)O)N2C(=O)c3ccc(C(=O)O)cc3C2=O)c1` here?
Its value is “inactive”.

How did the “activity change, negative = inhibition” value turn out when `Cc1ccc(C)c(SC2=NS(=O)(=O)c3ccccc32)c1` was run?
Its value is -1.17%.

With `O=C(c1ccc(-c2cc(O)c3ncccc3c2)cc1)N1CCNCC1` as the compound, how does the “activity change, negative = inhibition” value read?
Its value is -5.03%.

With `COc1ccc(C2=Nn3c(nnc3-c3ccc(OC)c(OC)c3)SC2)c(OC)c1` as the compound, how does the Potency read?
The Potency was 6.34 µM (active).

Which Potency does the source give for `N=c1c2c(ncn1-c1ccccc1)Oc1ccc3ccccc3c1C2c1ccc2c(c1)CCO2` (stereo not given) here?
Its Potency is 31.6 µM (active).

With `CN(Cc1ccco1)c1ncnc2ccc(-c3cccnc3)cc12` as the compound, how does the Potency read?
Its Potency is 11.3 µM (active).

Which “outcome” value does the source give for `Cc1cccc(C)c1-n1c(SCC(=O)NCCCCCC(=O)O)nnc1-c1cccc([S+](=O)([O-])N2CCCC2)c1` here?
The value was “inactive”.

For `CN(Cc1cccs1)c1ncnc2ccc(-c3ccc4cnn(C)c4c3)cc12`, which “activity change, negative = inhibition” value is on record?
The value was -11.3%.

With `O=C1Cc2cc(S(=O)(=O)N3CCN(c4ccc(C(F)(F)F)cc4)CC3)ccc2N1` as the compound, how does the “activity change, negative = inhibition” value read?
The value was -30.5% [at 86.7 µM].

With `O=C(Cc1ccc(Cl)c(Cl)c1)Nc1ccc(S(=O)(=O)Nc2cccc(C(=O)O)c2)cc1` as the compound, how does the “activity change, negative = inhibition” value read?
Its value is -1.36%.

`COc1ccc(OC)c(-c2nnc3n2N=C(c2ccc(OC)c(OCC4CC4)c2)CS3)c1` was tested. Which Potency did it give?
Its Potency is 2.25 µM (active).

`S=C(Nc1cc(Cl)ccn1)N1CCN(c2ccc3ccccc3n2)CC1` was tested. Which Potency did it give?
Its Potency is 5.65 µM (active).

With `CN(C)CCCNc1ncnc2ccc(-c3ccc4c(c3)OCO4)cc12` as the compound, how does the “activity change, negative = inhibition” value read?
Its value is -15.9%.

With `CCOc1ccc(C(=O)Nc2ccc(-c3nc4ccccc4[nH]3)cc2)cc1` as the compound, how does the “activity change, negative = inhibition” value read?
Its value is -23.6%.

How did the Potency turn out when `Cc1cccc(S(=O)(=O)NC2CCN(C#N)C2)c1` (stereo not given) was run?
Its Potency is 11.3 µM (active).
